Source: PubChem BioAssay (NCATS)
Records with an inconclusive call do not appear. The source made the active and inactive calls. Calls come from the whole dose curve; as a rule, active = well fitted curve in either direction with a large enough effect (not every such curve was filed as active); inconclusive = small, poorly fitted or top-dose-only effect, or another doubt; inactive = flat fitted curve, though single readings scatter.

Each compound was assayed against Mitogen-activated protein kinase 10 (Mus musculus) (UniProt Q61831) (assay: JNK3 AlphaScreen Assay (AID 530;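 note: kinase came from lysate of stimulated human HepG2 cells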)). Settings: JNK3 lysate, c-Jun phosphorylation; series mostly up to 57.1 µM; activity change, negative = inhibition: at the top concentration.
Summary of the method: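 JNK3 came from HepG2 lysates pre-activated with IL-1beta and TNF-alpha and phosphorylated biotinylated GST-cJun (1-79) at 10 uM ATP, pH 7.6, room temperature. Compounds were titrated. AlphaScreen signal used anti-phospho-cJun (Ser73) antibody.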
% is set by controls: 0 for no effect and ±100 for the full control effect.

Activity change, negative = inhibition, inactive:
Clc1ccccc1-c1ccc2ncnc(N3CCNCC3)c2c1 3.99%, CCNc1ncc2nc(-c3cccs3)c(=O)n(C)c2n1 22.5%, COCCn1c(=O)c(-c2cn(C)c3ccccc23)nc2cnc(N3CCOCC3)nc21 1.34%, CN(C)c1ccc(-c2cc(Nc3ccc(F)cc3)ncn2)cc1 -16.1%, COc1ncc2nc(-c3cccs3)c(=O)n(CCc3ccccc3)c2n1 10.4%, COc1ncc2nc(-c3ccccc3)c(=O)n(-c3ccccc3)c2n1 1.55%, Cc1noc(C)c1-c1nccc(N2CCOCC2)n1 -5.12%, FC(F)(F)c1ccccc1-c1cc(NCc2ccccc2)ncn1 12.9%, Cn1c(=O)c(-c2ccc(Cl)cc2)nc2cnc(Nc3ccccc3)nc21 -10.3%, COc1ccc(Oc2ncc3nc(-c4ccc(Cl)cc4)c(=O)n(C[C@H]4CCCO4)c3n2)cc1 -2.5%, COc1cccc(Nc2ncc3nc(C)c(=O)n(C4CC4)c3n2)c1 -4.87%, COc1cccc(Cn2c(=O)c(-c3cc(F)cc(F)c3)nc3cnc(N(C)C)nc32)c1 6.55%, CNc1nc(-c2ccc3c(c2)OCO3)nc2ccccc12 -2.48%, COc1cccc(Cn2c(=O)c(C)nc3cnc(OC)nc32)c1 -5.45%, Cc1nc2cncnc2n(C2CC2)c1=O 0.115%, COc1cccc(Cn2c(=O)cnc3cncnc32)c1 -10.5%, COCCn1c(=O)c(-c2cc(F)cc(F)c2)nc2cnc(N3CCOCC3)nc21 4.67%, CN(C)C(=O)c1ccc(-c2cc(NCc3cccnc3)ncn2)cc1 0.595%, Cc1noc(C)c1-c1cc(NCc2cccnc2)ncn1 -5.57%
